Source: the supplement of paper PMC9477273

Each molecule was assayed on DRIVER-selected RNA biosensor (aptazyme) pool (assay: maximum fold change of ribozyme cleavage across biosensor pool versus no-compound control; higher = stronger biosensor response (ligand inhibits cleavage)). Conditions: 10 µM.
Protocol: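 CleaveSeq: a pool of resynthesized hammerhead-ribozyme RNA biosensors (sTRSV scaffold with randomized loops, 1,730 sequences) was T7-transcribed at 37 °C for 15-30 min with a single compound at 10 µM. Cleaved and uncleaved products were counted by NGS, and fold change of cleavage was computed against the DMSO-only condition. The value is the maximum fold change of cleavage over all biosensors in the pool. About 255 compounds were tested individually.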
`COc1ccc(C(=O)Cc2cc3cccc(OC)c3oc2=O)cc1` showed a maximum fold change of 1.82. Molecule `CCN1CCN(CCCNC(=O)c2ccc3c(c2)NC(=O)/C(=C/C(=O)c2ccc(OC)cc2)N3)CC1` has a maximum fold change of 8.68. Molecule `CCOC(=O)c1cnc(SCc2cccc(C)c2)nc1N` has a maximum fold change of 7.72. `CCCCOc1ccc(CNC2=NS(=O)(=O)C(c3ccc(C(C)C)cc3)=C2C)cc1` showed a maximum fold change of 3.52. `CC(NC(=O)/C=C/c1ccccc1Cl)c1ccccc1` (stereo not given) was tested, and the maximum fold change was 2.1. Molecule `COc1ccc(-c2c(C)nn3c(N)c(C#N)cnc23)cc1OC` has a maximum fold change of 4.07. `COc1ccc(-c2cc3c(=O)n(CC(=O)NCc4ccccn4)ncn3n2)cc1` gave a maximum fold change of 3.51. For `COc1ccccc1OCC(O)Cn1c[n+](C)c2cc(C)c(C)cc21` (stereo not given), the maximum fold change was 3.47. In the case of `Cc1nc(NC(=N)NC(=O)CCN2C(=O)c3ccccc3C2=O)nc2ccccc12`, the maximum fold change is reported as 8.2. Work on `CCOC(=O)C1=C(C)NC(=S)NC1c1ccc(O)c(OC)c1` (stereo not given) yielded a maximum fold change of 3.37. Molecule `CCNC(=S)N1CCN=C1Nc1nc(C)cc(C)n1` has a maximum fold change of 2.17. Molecule `Cc1c(C(=O)Nc2ccncc2)sc2nc(-c3ccccc3)cn12` has a maximum fold change of 3.12. Molecule `CC1CCN(CCCNC(=O)c2ccc(CS(=O)(=O)Cc3ccc(Cl)cc3)o2)CC1` has a maximum fold change of 2.2. In the case of `CCOC(=O)N1CCN(C(=O)C2=C(C)C(=O)OC23CCCCC3)CC1`, the maximum fold change is reported as 4.06. With `COc1cc(C(=O)N(Cc2ccccc2F)C2CCS(=O)(=O)C2)cc(OC)c1OC` (stereo not given) the maximum fold change was 2.18. `CCCOc1ccc(C2c3c(oc4ccccc4c3=O)C(=O)N2c2nccs2)cc1` (stereo not given) gave a maximum fold change of 8.73. Work on `CC1CCC(NC(=O)c2cc(C3CC3)n[nH]2)CC1` (stereo not given) yielded a maximum fold change of 1.87. With `C=Cc1ccc(Cn2c(C)c(CNCCc3ccccc3)c(C(=O)O)c2C)cc1` the maximum fold change was 2.07. Molecule `CCc1nc2ccc(C(=O)NCCc3ccco3)cc2nc1CC` has a maximum fold change of 2.69. With `CCOC(=O)c1cnc2c(C)c(Cl)ccc2c1NCCCN1CCOCC1` the maximum fold change was 12.1. `Cc1ccc(-c2noc(CCC(=O)NCc3ccc(F)cc3Cl)n2)cc1` was tested, and the maximum fold change was 3.35. `N#C/C(=Cc1c(Oc2ccc(cc2)C)nc2n(c1=O)cccc2)/C(=O)OC` gave a maximum fold change of 5.19. Molecule `COc1ccc(/C=C/C(=O)Nc2nc3ccc(S(C)(=O)=O)cc3s2)cc1Br` has a maximum fold change of 3.76. With `CCOC(=O)c1c(C)c(-c2ccccc2)n(CC(=O)NCCN(C)C)c1C` the maximum fold change was 2.04. For `CCOc1cc(CNc2ncc(-c3ccc(Br)cc3)n2C)ccc1O`, the maximum fold change was 2.06. For `Cc1ccc(-c2noc(CCC(=O)NCCN3CCOCC3)n2)cc1`, the maximum fold change was 3.61. `COc1cc(CNCc2c(C(=O)O)c(C)n(Cc3ccc(F)cc3)c2C)cc(OC)c1OC` showed a maximum fold change of 3.4. Molecule `CC(C)CC(NC(=O)/C(=C/c1ccco1)NC(=O)c1ccc(Br)o1)C(=O)O` (stereo not given) has a maximum fold change of 1.98. Work on `c1ccc2nc3c(nc2c1)c1ccccc1n3CN1CCCCC1` yielded a maximum fold change of 10.9. Molecule `C=Cc1ccc(Cn2c(C(=O)O)c(CNCC3CCCO3)c3ccc(C)cc32)cc1` (stereo not given) has a maximum fold change of 2.75. `COc1ccccc1/C=C1N=C(c2ccc(Br)cc2)OC1=O` showed a maximum fold change of 2.7. `COc1ccc(/C=c2\s/c(=C/C(=O)c3ccc(C)cc3)[nH]c2=O)cc1OC` was tested, and the maximum fold change was 2.47. `COc1ccc(-c2cn3c(C)c(C(=O)NCCCOC(C)C)sc3n2)cc1` was tested, and the maximum fold change was 2.79. Molecule `CCOc1cc(C(=O)C(=O)c2ccc(OC)c(OCC)c2)ccc1OC` has a maximum fold change of 2.92. Work on `O=C(Cc1cn(Cc2cccc(Cl)c2)c2ccccc12)N1CCCC1` yielded a maximum fold change of 3.3. `Cc1ccc(NC(=O)c2cc3c(=O)oc4ccccc4c3s2)nc1` showed a maximum fold change of 6.76. `CCOC(=O)c1ccc(S(=O)(=O)N2CCOCC2)cc1` gave a maximum fold change of 1.53. In the case of `Cc1ccc(S(=O)(=O)NCC2CCC(C(=O)NCC(C)c3ccccc3)CC2)cc1` (stereo not given), the maximum fold change is reported as 4.21. `CN(CCCNC(=O)c1ccc(CS(=O)(=O)Cc2cccc(Cl)c2)o1)C1CCCCC1` gave a maximum fold change of 1.94. Molecule `COc1cc(CNc2ncc(-c3ccccc3)n2C)cc(OC)c1OC` has a maximum fold change of 1.75.
